The values below come from PubChem BioAssay (NCI).

Test in all cases: NCI-60 one-dose screen, 48 h (100 = growth as untreated, 0 = no growth, -100 = all killed)
Assay [1] has as its system NCI-H226 lung. The note with it: 10 µM.
The test system of assay [2] is NCI-H322M lung. The note with it: 10 µM.
In assay [3] the test system is HOP-62 NSCLC. The note with it: 10 µM.
The subject of assay [4] is NCI-H460 lung. Particulars: 10 µM.
For assay [5], the system named is A549/ATCC NSCLC. The note with it: 10 µM.
Assay [6] has as its system COLO 205 colon. The note with it: 10 µM.
The test system of assay [7] is DU-145 prostate. The note with it: 10 µM.
Assay [8] has as its system SF-268 CNS. The note with it: 10 µM.
The subject of assay [9] is SF-295 CNS. Particulars: 10 µM.
Assay [10] has as its system SF-539 CNS. The note with it: 10 µM.
The test system of assay [11] is HCT-15 colon. The note with it: 10 µM.
In assay [12] the test system is HT29 colon. The note with it: 10 µM.
The subject of assay [13] is SNB-75 CNS. The note with it: 10 µM.
For assay [14], the system named is SNB-19 CNS. Particulars: 10 µM.
In assay [15] the test system is U251 CNS. Particulars: 10 µM.
Assay [16] deals with PC-3 prostate. Particulars: 10 µM.
Assay [17] has as its system EKVX NSCLC. The note with it: 10 µM.
Assay [18] concerns UO-31 renal. Particulars: 10 µM.
For assay [19], the system named is ACHN renal. The note with it: 10 µM.
For assay [20], the system named is HL-60(TB) leukemia. Particulars: 10 µM unless noted.

SMILES strings stand for the structures. About 83,000 compounds went through this panel and 20% of them were active in at least one assay; those are over-represented in the sample as a whole.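 Testing used 96-well plates and a 48-hour single-concentration exposure. Example: -40 means 40% of the starting cells died.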 Unmarked numbers belong to inactive results. The source made the active and inactive calls. The calls were made as follows: active = growth percent below 10; inactive = the rest.

Consider `CC(=O)O[C@@H]1[C@@H]2O[C@H]2[C@@](C)(O)C(=O)[C@@H](C)C/C=C/[C@H]2[C@@H]3O[C@]3(C)[C@@H](C)C3[C@H](Cc4ccccc4)NC(=O)[C@@]312` (stereo partly drawn), for which the growth in assay [1] is 65.7%; in assay [2] it was 92.5%; in assay [3], 5.72% (active); in assay [4], 28.5%; in assay [5], 25.1%; in assay [6], 38.8%. For the same molecule, the growth was 50.2% in [7]; 26.5% in assay [8]; 65.4% in assay [9]; 51.5% in assay [10]; 54.1% in assay [11]; 36.3% in [12]. In addition, the growth was -12.9% (active) in assay [13]; 55.1% in assay [14]; 43.1% in assay [15]; 72.3% in assay [16]; 39.1% in assay [17]; 24.8% in assay [18]. Further, the figures for the growth in assay [19] and in assay [20] were 40.4% and 58.2%, respectively.

`C=C1CC[C@@H]2[C@]3(C)COC(c4ccccc4)O[C@@H]3CC[C@@]2(C)[C@@H]1C/C=C1/C(=O)OC[C@H]1O` (stereo partly drawn): the growth in [20] was 48.9%.

In the case of `COc1cc(OC)c(S(=O)(=O)N(CCCl)CCCl)cc1C(=O)/C=C/c1ccc(Cl)cc1`, the growth is 78.9% in assay [1]; 71.9% in assay [2]; 91.7% in [3]; 77.7% in assay [4]; 71.5% in [5]; 101% in [6]. The growth in assay [7] was 68.8%; in [8], 73.2%; in assay [9], 88.7%; in [10], 51.3%; in assay [11], 31.6%; in assay [12] it was 79.5%. Further, the growth was 37.8% in assay [13]; 65.2% in assay [14]; 55.1% in assay [15]; 70.3% in [16]; 85.5% in assay [17]; 66.9% in [18]. The growth was 65.3% in [19] and 49.4% in assay [20].

For `Cc1cc(=O)[nH]c(O)c1C#N`, the growth in assay [20] is 100%.

`COC(=O)N1CCN(CCNCc2ccc(NC(=O)c3ccc(C)c(C#Cc4cnc5cccnn45)c3)cc2C(F)(F)F)CC1`: the growth in assay [20] was -12.3% (active).

With `CC(=O)Nc1cccc(Nc2nc(N[C@@H](C)c3ccccc3)c3ccccc3n2)c1`, the growth in assay [20] was -50.7% (active).

With `COc1cc2cc(Oc3ccc(NC(=O)c4cc(C(F)(F)F)cc(C(F)(F)F)c4)cc3)c(C)nc2cc1OCCN1CCOCC1`, the growth in assay [20] was 89.4%.

With `CCCCCc1ccc(S(=O)(=O)Nc2cc(-c3csc(NC(=O)CN4CCN(C)CC4)n3)ccc2N2CCN(C)CC2)cc1`, the growth in assay [20] is -48.8% (active).

For the molecule `N=c1c2cc(-c3ccccc3)oc2ncn1/N=C/c1ccccc1`, the growth in assay [20] was 58.8%.

On to `N#Cc1cnc2ccc(-c3cnc4[nH]ncc4c3)cc2c1N1CCc2cc(F)c(Cl)cc21`, for which, in assay [20], the growth was 1.45% (active).

With `C[C@@H](Nc1c(C#N)cnc2ccc(-c3cnc(Cl)c(NS(C)(=O)=O)c3)cc12)c1ccccc1`, the growth in assay [20] is -28.4% (active).

As to `C#CCOc1ccc(C(Nc2ccc(OC)cc2)c2nnnn2C2CCCCC2)cc1` (stereo not drawn), in assay [20], the growth was 84.7%.

With `CC(C)(O)c1cncc(-c2ccc3ncnc(NCc4ccccc4)c3c2)c1`, the growth in assay [20] was 105%.

Take `Cc1sc2nc(NCc3ccccc3Cl)[nH]c(=O)c2c1C`: the growth in assay [20] is 75.1%.

On to `NS(=O)(=O)c1ccc(Nc2nc(N/N=C/c3ccccn3)nc(Nc3ccccc3)n2)cc1`, for which the growth in [20] is 2.68% (active).

As for `CC1=C(C)C(=O)C(Nc2cccc(C(=O)OC(C)(C)C)c2)=C(Cl)C1=O`, the growth in [20] is 68%.

As to `CS(=O)(=O)Nc1cc(-c2ccc3ncc(C#N)c(NCc4ccccc4)c3c2)cnc1Cl`, the growth in assay [20] was -29.2% (active).

In the case of `CC(C)(C)CC(C)(C)n1nnnc1C(Nc1nccs1)c1cc2cccc3ccc4cccc1c4c32` (stereo not drawn), the growth in assay [20] is 107%.

With `CC(=O)c1cc(C(=O)N2c3ccccc3Sc3ccccc32)n2c1ccc1ccccc12`, the growth in assay [20] is 14%.

`CN1CCN(c2ccc(Nc3nc(NCCCNS(=O)(=O)c4cccc5ccccc45)c4sccc4n3)cc2)CC1`: in assay [20], the growth is -45.2% (active).

As to `CC(C)c1nn(-c2ccccc2)c(N2CCCCC2)c1/C=N/NC(N)=S`, the growth in assay [20] is 98.4%.

For `O=C1c2c(c3c4cccnc4[nH]c3c3ccc4ccccc4c23)C(=O)N1CCN1CCCCC1`, in assay [20], the growth is 35.4%.

As to `COc1ccc(CCN2C(=O)CSC2=S)cc1`, the growth in assay [20] was 54.6%.

In the case of `CC1=C(C)C(=O)C(Nc2ccccc2)=C(Cl)C1=O`, the growth in assay [20] is 45.6%.

Consider `Cc1ccc(S(=O)(=O)c2nc(-c3ccc(F)cc3)oc2S(C)(=O)=O)cc1`, for which the growth in assay [20] was 62.4%.

Consider `CCCSc1nc(Nc2ccc(/C(C)=N\NC(N)=S)cc2)c(C#N)c(-c2ccccc2)n1`, for which, in assay [20], the growth was 64%.

For the molecule `O=S(=O)(NCCNc1nccc(-n2cnc3ccccc32)n1)c1ccc(Br)cc1`, the growth in assay [20] is 114%.

`CCS(=O)(=O)Nc1ccc(C(=O)CC2(O)C(=O)Nc3ccccc32)cc1` (stereo not drawn): in [20], the growth was 102%.

Turning to `O=C(Cn1cc[n+](CC(=O)c2ccc(-c3ccccc3)cc2)c1)Nc1cccc2cccnc12`, the growth in assay [20] is 14.5%.

On to `C=C(C)[C@@H]1CC[C@]2(C)[C@H](CC=C3[C@@H]4CC(C)(C)CC[C@]4(C(=O)NCC#CCN4CCN(C)CC4)CC[C@]32C)[C@@]1(C)CCC#N`, for which the growth in [20] was -47.9% (active).

As for `O=C(Nc1cc(Cl)cc(Cl)c1)Nc1ccc2oc(=O)ccc2c1`, the growth in assay [20] is 0.984% (active).

As to `N#Cc1cccc(NC(=O)c2cc(-c3ccc(F)cc3F)ccc2O)c1`, the growth in [20] is -29.2% (active).

Take `C#CCOc1ccc(/C=N/Nc2nc(-c3ccc(OC)cc3)cs2)cc1`: in assay [20], the growth is 60%.

Take `COc1ccccc1Cn1cc(C#N)c(N)c1C(=O)c1ccc(Br)cc1`: the growth in assay [20] is 92.8%.

Consider `CCCn1cnc2c(c1=N)C(c1ccc(Cl)cc1)c1sc3c(C)cccc3c1O2` (stereo not drawn), for which, in assay [20], the growth was -20% (active).

Turning to `O=C(NNc1nc2cc(F)cc(F)c2n2cccc12)c1cccnn1`, in assay [20], the growth was 3.63% (active).

With `COc1cccc2c1C=CC1(O2)Oc2cccc(OC)c2C=C1C` (stereo not drawn), in [20], the growth was 0.839% (active).

Turning to `O=C(Nc1cccc(Cl)c1)Nc1nc2ccc([N+](=O)[O-])cc2o1`, the growth in assay [20] is 0.103% (active).

Turning to `Clc1ccc2c(NCCCn3ccnc3)c3oc4ccc(Cl)cc4c3nc2c1`, the growth in assay [20] was 78.6%.

In the case of `CN(C)CCCNc1c2ccccc2nc2c1oc1ccc(Cl)cc12`, the growth in assay [20] was -1.29% (active).

In the case of `Cc1nc(N)sc1-c1csc(Nc2ccc(C(F)(F)F)cc2)n1`, in assay [20], the growth is 27.9%.

Regarding `O=C1Nc2ccccc2/C1=C/c1ccc(CO)n1-c1ccc(Cl)cc1`, the growth in assay [20] is 15.8%.

In the case of `COc1cc(/C=N/Nc2ccnc3cc(Cl)ccc23)cc(OC)c1O`, in assay [20], the growth was -44.6% (active).

For the molecule `CC(C)(C)c1ccc(C(=O)Nc2sc3c(c2C(N)=O)CCC(O)C3)cc1` (stereo not drawn), the growth in assay [20] was 37.2%.

With `COc1cc(/C=C2\C(=O)Nc3ccccc32)ccc1OCc1ccc(F)cc1`, in assay [20], the growth was 115%.
